# Pf apPOL inh: Pf-apPOL DNA polymerase inhibition; Recombinant Pf-apPOL, molecular beacon fluorescence, 1.5 h; inhibition, % at 10 µM; 210,000 compounds, 0.25% hits
# mHTT CaM bind: mHTT-calmodulin interaction abrogation; AID 1671202; AlphaScreen His-mHTT/GST-CaM binding, luminescence; P42858; 190,000 compounds, 3.6% hits; inhibition, % at 15 µM;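 further: 0% = both proteins with DMSO and 100% = one protein alone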
# Numbers without * were called inactive; / = not tested or not shown. Many of the other results were omitted from the sample, so hits are more common in it than they were. No stated cut-off is given here; in the data, active means inhibition above about 50%; inactive means the rest.
SMILES,Pf apPOL inh,mHTT CaM bind
COc1ccc(C(=O)N2CCC(COc3ccc(C(=O)NC4CC4)cc3)CC2)cc1,-4.3,0.4
CCN(CCCNC(=O)Cc1cn(C)c2ccccc12)c1cccc(C)c1,-5.2,71.0*
COc1ccccc1C(=O)N1CCc2c(c(C(=O)NCc3ccccc3)nn2C)C1,-5.1,36.0
COc1cccc(CNc2ccc(-c3nc(-c4ccc(F)cc4)no3)cn2)c1,0.7,-6.2
O=C(CCCCCN1C(=O)c2cccc([N+](=O)[O-])c2C1=O)Nc1ccccc1F,14.4,3.0
O=C(CN1C(=O)CC(c2ccccc2)=Nc2cccnc21)Nc1ccccc1Cl,64.6*,-12.2
COc1ccc(Nc2cc(C)nc(NCCNS(=O)(=O)c3c(C)noc3C)n2)cc1,-7.8,0.0
O=C1N(Cc2ccccc2)c2ccccc2C12Oc1ccccc1C1CC(c3ccco3)=NN12 (configuration not stated),4.1,32.0
NC1=NC(c2ccccc2)(c2ccccc2)C(=O)N1,-0.2,10.0
Cc1ccc(-c2ccc(CN3C(C)C(=O)N(Cc4cn(Cc5ccco5)nn4)CCS3(=O)=O)cc2)c(C)c1 (configuration not stated),0.1,83.9*
Nc1ccc(S(=O)(=O)Nc2ccnn2-c2ccccc2)cc1,-8.6,/
CCOc1cccc2c1OC(c1ccc(OC)c(OC)c1)N1N=C(c3ccc(C)o3)CC21 (configuration not stated),-15.6,63.0*
O=C(CN1C(=O)C2C3c4ccccc4C(c4ccccc43)C2C1=O)Nc1cccc(Cl)c1 (configuration not stated),0.3,100.3*
Cc1cccc(NC(=O)N2CCn3cccc3C2C(C)C)c1 (configuration not stated),-9.5,4.0
CCCCOc1ccc(C2C(C#N)=C(N)Oc3n[nH]c(CCC)c32)cc1OC (configuration not stated),2.7,9.0
O=C1N=c2ccc(F)cc2=C1c1sc(Nc2ccc(F)cc2)nc1O,-13.3,22.0
CC1(C)OC(=O)C(=CNc2cccc(O)c2)C(=O)O1,-7.5,-1.0
Cc1cc(C(=O)N2CCN(C)CC2)nn1CC(=O)NCc1ccccn1,-4.9,-18.4
O=C(CSc1nnc(-c2ccco2)n1-c1ccccc1)Nc1ccccc1,4.4,13.6
CC(NC(=O)CC(C(=O)N1CCc2ccccc21)n1ccnc1)C12CC3CC(CC(C3)C1)C2 (configuration not stated),-4.4,59.0*
Cc1cccc(-c2nc(C3CCN(C(=O)Cc4cccc(F)c4)CC3)no2)c1,-0.2,19.6
COc1cccc(CNC(=O)N2CCCC3(C2)Nc2ccccc2NC3=NC(C)(C)C)c1 (configuration not stated),3.9,68.7*
CCc1ccc(C2(O)CC(C(F)(F)F)=NN2C(=O)c2ccc([N+](=O)[O-])cc2)cc1 (configuration not stated),8.4,81.0*
O=C(NCc1ccc(F)cc1)N1CC2CCCN2c2ccccc21 (configuration not stated),-4.0,77.3*
O=C(Nc1ccc(F)cc1)Nc1nnc(SCCOc2ccccc2)s1,3.2,-6.7
SMILES,Pf apPOL inh,mHTT CaM bind
Cc1cccc(CNC(=O)c2nn(C)c3c2CN(C(=O)COc2ccc(F)cc2)CC3)c1,-3.3,63.2*
COc1nccnc1NC1CCN(S(=O)(=O)c2cn(C)cn2)CC1,-5.3,-1.8
CC(=O)Nc1ccc2nc(SCC(=O)c3ccccc3)sc2c1,-5.8,0.7
COc1ccc(CC(=O)c2ccc(O)c(CN3CCCC(C)C3)c2O)cc1 (configuration not stated),-75.2,12.4
CC1CCC(NC(=O)C2c3ccccc3C(=O)N2Cc2ccccc2Cl)CC1 (configuration not stated),-2.9,8.0
COc1ccc(N=Cc2ccc(Cl)cc2)cc1Cl,-2.7,19.0
COCC(C)NCc1cccc([N+](=O)[O-])c1 (configuration not stated),-0.5,-0.6
COC(=O)C1C2C=CC3(CN(c4cccc(C)c4)C(=O)C13)O2 (configuration not stated),-3.0,65.6*
CCSc1nnc(NC(=O)Cc2csc(Nc3cccc(C(F)(F)F)c3)n2)s1,-8.7,11.4
O=C(Nc1ccc(F)cc1)c1cnc(-c2ccc(F)cc2)nc1-c1ccncc1,88.1*,38.7
COc1ccccc1-c1nc(C2CCN(C(=O)Cc3cccc4ccccc34)CC2)no1,-2.8,8.7
COc1ccc(NS(=O)(=O)C2CCS(=O)(=O)C2)cc1 (configuration not stated),99.8*,5.0
Cc1cc(C)cc(NC(=O)c2ccc(Br)cc2)c1,-1.6,0.9
CC(C)(Oc1ccc(Cl)cc1)C(=O)NCCN1CCN(C(=O)c2cccs2)CC1,-5.9,13.5
COc1ccccc1NC(=O)c1c(NCc2cccc(F)c2)sc2c1CCC2,-16.8,63.0*
Cc1cc(C)cc(-n2cc(-c3ccc4c(c3)OCO4)[nH]c2=O)c1,11.2,39.0
CC(=O)N1N=C(c2ccc(Br)cc2)CC1c1ccc(C)o1 (configuration not stated),-8.6,-15.0
